Five compounds from PubChem BioAssay can be followed below.

Active and inactive are the calls of the source. Unless noted, how the calls were made is not given here.

Assay [1] can be described thus: compounds binding Alexa647 anti-His antibody – biochemical, small-molecule microarray, 635 nm fluorescence, artefact control for SMM control protein annotation, primary screen (AID 1128).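 Further: score merges feature fluorescence with signal-to-noise for each printed compound spot.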 The conditions noted are these: higher = more signal.
The subject of assay [2] is Human papillomavirus type 1a E7 protein (residues 1-88). In words: HPV1a E7 small-molecule binders, primary screen, biochemical, small-molecule microarray, residues 1-88, 635 nm (AID 1129). To be noted: small-molecule microarray binding, fluorescence 635 nm; higher = more signal.
The target of assay [3] is Focal adhesion kinase 1 (Homo sapiens) (UniProt Q05397). In words: PTK2 protein binding on printed compound slides – biochemical, small-molecule microarray, 635/667 nm fluorescence, BSA, DTT, primary screen (AID 1130).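 Further: composite of spot emission at 667 nm and signal to noise over triplicate slides.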 The conditions noted are these: 635 nm fluorescence, higher = more signal.
Sequence of Focal adhesion kinase 1 (Homo sapiens) (Q05397 whole entry, looked up): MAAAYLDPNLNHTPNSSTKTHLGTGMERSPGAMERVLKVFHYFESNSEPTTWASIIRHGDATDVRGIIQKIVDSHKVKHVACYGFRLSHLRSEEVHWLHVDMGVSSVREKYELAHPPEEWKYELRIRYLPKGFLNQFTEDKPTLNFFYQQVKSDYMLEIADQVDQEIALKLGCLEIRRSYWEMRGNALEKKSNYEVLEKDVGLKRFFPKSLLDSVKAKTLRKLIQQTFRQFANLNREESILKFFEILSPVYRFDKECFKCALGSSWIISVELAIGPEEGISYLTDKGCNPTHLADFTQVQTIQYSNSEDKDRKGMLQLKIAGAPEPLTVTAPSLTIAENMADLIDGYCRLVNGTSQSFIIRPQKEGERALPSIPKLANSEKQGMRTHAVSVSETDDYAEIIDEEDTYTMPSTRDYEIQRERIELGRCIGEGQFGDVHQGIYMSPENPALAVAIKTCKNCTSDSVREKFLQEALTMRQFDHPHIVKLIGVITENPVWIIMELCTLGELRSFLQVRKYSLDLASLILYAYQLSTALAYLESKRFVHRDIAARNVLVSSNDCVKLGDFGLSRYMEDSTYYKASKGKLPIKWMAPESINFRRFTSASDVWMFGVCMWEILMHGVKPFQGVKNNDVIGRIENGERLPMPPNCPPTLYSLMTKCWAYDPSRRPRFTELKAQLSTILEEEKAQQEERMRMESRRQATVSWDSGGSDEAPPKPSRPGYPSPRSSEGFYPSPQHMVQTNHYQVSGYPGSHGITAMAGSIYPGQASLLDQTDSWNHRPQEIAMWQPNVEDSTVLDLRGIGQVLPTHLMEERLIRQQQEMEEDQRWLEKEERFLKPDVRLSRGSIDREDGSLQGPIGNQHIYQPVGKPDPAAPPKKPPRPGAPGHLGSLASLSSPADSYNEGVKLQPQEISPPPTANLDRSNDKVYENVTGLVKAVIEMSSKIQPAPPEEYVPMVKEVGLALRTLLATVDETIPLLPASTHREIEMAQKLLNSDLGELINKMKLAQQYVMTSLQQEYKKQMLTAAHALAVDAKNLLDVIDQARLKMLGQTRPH
Assay [4] concerns Fibrinogen (Alexa647-labelled). Nature of the assay: Alexa647-fibrinogen binding to printed small molecules – biochemical, small-molecule microarray, 635/667 nm fluorescence, artefact control for SMM control-protein annotation, profiling panel (AID 1131).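 Further: z-score merges 667 nm fluorescence with per-spot signal-to-noise over triplicate slides.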 To be noted: fibrinogen-A647 binding fluorescence, higher = more signal.
Assay [5] addresses Follistatin (Homo sapiens) (UniProt P19883). In words: FST protein binding to printed compounds – biochemical, small-molecule microarray, 635/667 nm fluorescence, primary screen (AID 1132). To be noted: 635 nm fluorescence, higher = more signal.
In assay [6] the target is Fibroblast growth factor 2 (Homo sapiens) (UniProt P09038). In words: basic fibroblast growth factor binding to printed compounds – biochemical, small-molecule microarray, 635/667 nm fluorescence, primary screen (AID 1133). To be noted: FGF2, fluorescence 635/667, higher = more signal.
Sequence of Fibroblast growth factor 2 (Homo sapiens) (P09038 whole entry, looked up): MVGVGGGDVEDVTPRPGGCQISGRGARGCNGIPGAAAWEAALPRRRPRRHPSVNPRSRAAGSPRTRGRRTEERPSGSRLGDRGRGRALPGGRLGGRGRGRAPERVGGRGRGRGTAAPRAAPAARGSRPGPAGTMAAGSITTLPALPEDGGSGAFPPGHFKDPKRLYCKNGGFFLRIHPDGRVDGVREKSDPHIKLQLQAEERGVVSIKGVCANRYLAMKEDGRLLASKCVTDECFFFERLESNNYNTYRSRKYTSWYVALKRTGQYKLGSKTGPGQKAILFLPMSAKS
A short description of assay [7]: JC-1 mitochondrial potential readout, lung cancer cells – cell-based, A549, JC-1 fluorescence, basal, 24 h, 100 nL, profiling panel (AID 1138).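 Further: A549 lung adenocarcinoma cells under basal conditions with no added stimulus; test concentration not given here.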 To be noted: higher = more signal.
Another assay has as its system Lefty1. Nature of the assay: Lefty1 protein binding to printed compounds – biochemical, small-molecule microarray, 635/667 nm fluorescence, primary screen (AID 1139). To be noted: fluorescence 635/667, higher = more signal.
Assay [8] concerns wheat germ agglutinin (Triticum aestivum), Alexa647-labelled. In words: Alexa647-WGA lectin binding to printed small molecules – biochemical, small-molecule microarray, 635/667 nm fluorescence, artefact control for SMM control-protein annotation, profiling panel (AID 1140).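 Further: score merges 667 nm feature emission with signal to noise over triplicate slides.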 To be noted: WGA-A647 binding, 635 nm fluorescence, higher = more signal.
Assay [9] addresses Luciferin 4-monooxygenase (Photinus pyralis) (UniProt P08659). Nature of the assay: inhibition of purified Photinus pyralis luciferase – biochemical, luminescence, purified enzyme, 2006 set, primary screen (AID 1141).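 Further: cell-free assay with purified firefly luciferase at 100 ng per well in PBS; test concentration not given here.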 The conditions noted are these: purified firefly luciferase, SteadyGlo luminescence, 30 min; higher = more signal, called active from +8 up or from −8 down.
Assay [10] deals with Wnt5a (protein binding on small-molecule microarray). In words: small molecules binding Wnt5a protein – biophysical, small-molecule microarray, 635/667 nm fluorescence, primary screen (AID 1142).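 Further: fluorescence read at 667 nm with signal to noise per printed feature.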 The conditions noted are these: 635 nm fluorescence, higher = more signal.
Assay [11] is described as follows: ATP-based viability of Huh7 replicon cells – cell-based, CellTiter-Glo luminescence, basal, 48 h, cytotoxicity control for HCV replication inhibitor project, primary screen (AID 1143).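 Further: Huh7 hepatoma cells carrying a hepatitis C replication reporter with no stimulus; test concentration not given here.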 To be noted: higher = more signal, called active from +8 up or from −8 down. (In general: In antiviral work, replicon cells carry a viral genome segment that copies itself.)
A short description of assay [12]: Pseudomonas biofilm growth suppression – PAO1 strain, BacTiter-Glo luminescence, LB-PBS, primary screen (AID 1144). The conditions noted are these: P. aeruginosa PAO1 biofilm, 12 h, higher = more signal.
A short description of assay [13]: basal CRE-LacZ reporter activity in PC12 – cell-based, unstimulated, primary screen (AID 1145). The conditions noted are these: no forskolin, luminescence, 4.5 h, higher = more signal, called active from +8 up or from −8 down.
Assay [14] in a line: forskolin-driven CRE-LacZ activity in PC12 – cell-based, CRE-LacZ reporter, forskolin-stimulated, primary screen (AID 1146).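 Further: PC12 cells with 6xCRE LacZ reporter stimulated by forskolin 10 µM; beta-galactosidase reporter signal reflecting CREB driven transcription.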 The conditions noted are these: luminescence, 4.5 h, higher = more signal, called active from +8 up or from −8 down.
Assay [15] deals with Streptavidin (Streptomyces avidinii) (UniProt P22629). Nature of the assay: compounds binding control protein streptavidin – biophysical, small-molecule microarray, 635/667 nm fluorescence, artefact control for SMM compound annotation, primary screen (AID 1147).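 Further: signal reflects streptavidin binding to arrayed compounds as a control protein.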 The conditions noted are these: higher = more signal.
Sequence of Streptavidin (Streptomyces avidinii) (P22629 whole entry, looked up): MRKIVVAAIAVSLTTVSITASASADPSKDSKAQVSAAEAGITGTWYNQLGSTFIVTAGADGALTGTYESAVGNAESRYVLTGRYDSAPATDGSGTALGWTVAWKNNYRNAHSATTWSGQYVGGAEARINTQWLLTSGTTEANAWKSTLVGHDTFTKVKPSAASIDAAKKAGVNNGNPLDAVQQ
Assay [16] in a line: probe aInhba binding on compound microarray – biochemical, small-molecule microarray, 635/667 nm fluorescence, primary screen (AID 1148).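 Further: score merges 667nm spot fluorescence with signal-to-noise for antibody binding to printed compounds.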 To be noted: higher = more signal.
Assay [17] has as its target Torsin-1A (Homo sapiens) (UniProt O14656). Nature of the assay: TOR1A wild-type binding on microarray – cell lysate, small-molecule microarray, lysate, 635/667 nm, primary screen (AID 1149). To be noted: COS7 hTOR1A-WT lysate, 635 nm fluorescence, higher = more signal.
For assay [18] the target is unchanged. Nature of the assay: torsin A mutant lysate binding on microarrays – cell lysate, small-molecule microarray, COS7 lysate, 635/667 nm fluorescence, primary screen (AID 1150).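 Further: score pools 667 nm emission and signal to noise measuring lysate protein binding.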 The conditions noted are these: COS7 hTOR1A mutant lysate, 635 nm fluorescence, higher = more signal.
The test system of assay [19] is Sonic hedgehog protein (Shh). Nature of the assay: Sonic hedgehog microarray binding compounds – biochemical, small-molecule microarray, 635/667 nm fluorescence, primary screen (AID 1151).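 Further: Shh protein binding to compounds spotted on small-molecule microarray slides; score combines spot fluorescence intensity with signal-to-noise across triplicate slides.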 To be noted: 635 nm fluorescence, higher = more signal.

Sequence of Luciferin 4-monooxygenase (Photinus pyralis) (P08659 whole entry, looked up): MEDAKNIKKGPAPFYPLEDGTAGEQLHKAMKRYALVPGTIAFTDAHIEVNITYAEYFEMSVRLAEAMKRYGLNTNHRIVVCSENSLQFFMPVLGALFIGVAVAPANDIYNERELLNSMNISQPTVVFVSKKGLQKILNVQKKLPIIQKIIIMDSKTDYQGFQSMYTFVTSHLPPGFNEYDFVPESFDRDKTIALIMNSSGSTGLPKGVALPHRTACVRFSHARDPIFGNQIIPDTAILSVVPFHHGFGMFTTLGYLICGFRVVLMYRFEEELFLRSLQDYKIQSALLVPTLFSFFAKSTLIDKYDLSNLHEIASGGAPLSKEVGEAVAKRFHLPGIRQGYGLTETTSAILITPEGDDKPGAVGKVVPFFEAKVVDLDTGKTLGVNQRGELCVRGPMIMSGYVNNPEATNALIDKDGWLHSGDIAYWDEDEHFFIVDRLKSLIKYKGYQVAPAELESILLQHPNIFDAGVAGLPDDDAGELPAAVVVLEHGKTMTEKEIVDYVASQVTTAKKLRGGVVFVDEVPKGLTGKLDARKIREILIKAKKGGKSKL
Sequence of Follistatin (Homo sapiens) (P19883 whole entry, looked up): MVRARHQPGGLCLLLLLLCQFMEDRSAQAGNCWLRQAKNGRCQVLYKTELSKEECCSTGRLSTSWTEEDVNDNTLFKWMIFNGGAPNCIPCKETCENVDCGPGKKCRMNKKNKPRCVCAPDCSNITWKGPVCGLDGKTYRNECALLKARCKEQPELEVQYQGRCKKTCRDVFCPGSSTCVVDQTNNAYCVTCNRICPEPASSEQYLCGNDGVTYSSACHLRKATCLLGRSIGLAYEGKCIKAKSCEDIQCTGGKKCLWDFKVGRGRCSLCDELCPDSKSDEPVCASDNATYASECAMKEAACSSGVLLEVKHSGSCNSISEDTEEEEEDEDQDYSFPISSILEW
Sequence of Torsin-1A (Homo sapiens) (O14656 whole entry, looked up): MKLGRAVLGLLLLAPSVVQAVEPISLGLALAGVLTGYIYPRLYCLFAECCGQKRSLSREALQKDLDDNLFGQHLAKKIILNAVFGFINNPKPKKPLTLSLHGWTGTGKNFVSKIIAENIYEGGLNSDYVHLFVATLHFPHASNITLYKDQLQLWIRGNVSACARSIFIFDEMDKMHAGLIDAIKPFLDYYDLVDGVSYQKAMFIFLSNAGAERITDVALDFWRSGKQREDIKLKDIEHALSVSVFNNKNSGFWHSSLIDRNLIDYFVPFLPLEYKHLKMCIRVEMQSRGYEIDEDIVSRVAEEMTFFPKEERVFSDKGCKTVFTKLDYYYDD

As to `COCCCNC(=O)[C@@]1(Cc2ccccc2I)c2ccccc2C(=O)N(Cc2ccccc2C(F)(F)F)[C@H]1c1ccc(CO)cc1`, the composite z-score is 0.611 in assay [1]; 0.742 in assay [2]; -0.0483 in assay [3]; 0.0568 in assay [4]; 0.672 in [5]; -0.742 in [6]. For the same compound, the composite z-score with Lefty1 was -1.15; in assay [8], -0.107; in [10], -0.347; in assay [15] it was -0.253; in [16], -0.016; with Torsin-1A (Homo sapiens) [17], 0.0167. Also, the composite z-score with Torsin-1A (Homo sapiens) [18] was -0.0514; in assay [19], -0.414. The z-score in assay [7] is 0.104; in [9] it was 0.636 (inactive); in assay [11] it was -2.13 (inactive); in assay [12], -0.528 (inactive); in assay [13], -0.619 (inactive); in assay [14], 1.15 (inactive).

As for `CO[C@H]1O[C@H](CO)[C@@H](OC(=O)CCc2ccccc2)[C@@H]2OC(=O)[C@@H](Cc3ccc4ccccc4c3)C/C=C/C[C@H](Cc3ccc4ccccc4c3)C(=O)O[C@@H]12`, the composite z-score in assay [1] was 0.0781; in assay [2], 0.0444; in assay [3], 0.138; in assay [4], -0.142; in [5], -0.564; in assay [6], -0.512. For the same compound, the composite z-score with Lefty1 is -0.346; in assay [8] it was -0.228; in [10] it was 0.0032; in assay [15] it was -0.452; in [16], -0.13; with Torsin-1A (Homo sapiens) [17], -1.32. Moreover, the composite z-score with Torsin-1A (Homo sapiens) [18] was 1.06; in assay [19], -0.657. Besides, the z-score in [7] was 1.98; in [9], -0.958 (inactive); in assay [11], -2.59 (inactive); in assay [12] it was -0.302 (inactive); in assay [13], -0.151 (inactive); in assay [14], 0.336 (inactive).

As to `[N-]=[N+]=Nc1ccccc1C[C@@]1(C(=O)NCC(O)CO)N=C(c2ccc(OCCCO)cc2)O[C@@H]1c1ccccc1N=[N+]=[N-]` (stereo not given in full), the composite z-score in assay [1] is 1.85; in assay [2], 1.18; in [3], 1.03; in assay [4], 0.79; in [5] it was 0.14; in assay [6], -0.491. Further, the composite z-score was -0.19 in the assay with Lefty1; 1.13 in [8]; 1.28 in [10]; 1.23 in assay [15]; -0.0504 in [16]; 1.53 with Torsin-1A (Homo sapiens) [17]. Besides, the composite z-score with Torsin-1A (Homo sapiens) [18] is 0.0816; in assay [19], -0.59. Further, the z-score in [7] is -2.28; in [9], -4.27 (inactive); in assay [11], -4.99 (inactive); in [12], -0.0717 (inactive); in [13] it was 0.825 (inactive); in assay [14], -1.42 (inactive).

As to `COc1ccc(C(O)C2C=CC3C(=O)N(C)C(=O)C3N2Nc2ccccc2)cc1` (stereo not given), the composite z-score turned out to be 0.908 in assay [1]; 1.24 in assay [2]; 0.368 in assay [3]; 0.925 in [4]; 0.578 in [5]; 0.0159 in [6]. The composite z-score with Lefty1 is -0.341; in assay [8], 1.08; in assay [10] it was -0.0927; in assay [15] it was 1.41; in assay [16], 0.195; in the assay with Torsin-1A (Homo sapiens) [17] it was 0.271. The results for the composite z-score (in the assay with Torsin-1A (Homo sapiens) [18]; in assay [19]) were 0.994 and 0.011, respectively. Besides, the z-score in [7] is 0.436; in [9], -1.17 (inactive); in [11], -2.05 (inactive); in [12] it was -0.371 (inactive); in assay [13], -0.143 (inactive); in [14] it was 0.459 (inactive).

Consider `C=CCC(OC(C)=O)[C@@H]1[C@@H](N(Cc2ccc(-c3ccccc3)cc2)C(=O)Cc2ccc(OC)cc2)c2cc(OCCCO)ccc2N1C(=O)Cc1ccc(OC)cc1` (stereo not given in full), for which the composite z-score came to 0.271 in [1]; 0.0716 in assay [2]; 1.78 in assay [3]; 0.513 in [4]; 0.7 in [5]; 0.0471 in assay [6]. Besides, the composite z-score was 0.161 with Lefty1; 0.365 in [8]; 0.0361 in assay [10]; 0.222 in assay [15]; 0.169 in [16]; 0.172 in the assay with Torsin-1A (Homo sapiens) [17]. Moreover, the composite z-score came to 0.212 in the assay with Torsin-1A (Homo sapiens) [18] and 0.363 in assay [19]. Besides, the z-score is 0.462 in assay [7]; 0.355 (inactive) in assay [9]; -1.79 (inactive) in [11]; 1.04 (inactive) in [12]; 0.642 (inactive) in [13]; 0.482 (inactive) in [14].
